Columns and labels:
Assay in all cases: log2 ratio of Biotin-Ahx-Ub-VS probe labelling (fragment/DMSO); higher = less target engagement (more negative = stronger competition), active = hit call of the paper (q ≤ 0.05, log2 ratio ≤ -1)
Conditions in all cases: compound concentration: 200 uM; treatment time: 3 h
[1] = biological target: USP34 (UniProt Q70CQ2)
Summary of the method: (§1)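 Each value is an average log2 ratio of fragment to vehicle, tested by unpaired t-test. The underlying Spectronaut label-free quantities were global-median-normalised, and only proteins with ≥2 unique peptides were included. Triplicate HEK293T lysate samples (495 µg) were exposed to fragment at 200 µM or vehicle for 3 h, then to Biotin-Ahx-Ub-VS at 0.5 µM final for 1 h, before NeutrAvidin enrichment of labelled DUBs, LysC and trypsin digestion, and diaPASEF LC-MS/MS.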

[2] = biological target: T1, USP36 (UniProt Q9P275)
T1 sequence (whole entry): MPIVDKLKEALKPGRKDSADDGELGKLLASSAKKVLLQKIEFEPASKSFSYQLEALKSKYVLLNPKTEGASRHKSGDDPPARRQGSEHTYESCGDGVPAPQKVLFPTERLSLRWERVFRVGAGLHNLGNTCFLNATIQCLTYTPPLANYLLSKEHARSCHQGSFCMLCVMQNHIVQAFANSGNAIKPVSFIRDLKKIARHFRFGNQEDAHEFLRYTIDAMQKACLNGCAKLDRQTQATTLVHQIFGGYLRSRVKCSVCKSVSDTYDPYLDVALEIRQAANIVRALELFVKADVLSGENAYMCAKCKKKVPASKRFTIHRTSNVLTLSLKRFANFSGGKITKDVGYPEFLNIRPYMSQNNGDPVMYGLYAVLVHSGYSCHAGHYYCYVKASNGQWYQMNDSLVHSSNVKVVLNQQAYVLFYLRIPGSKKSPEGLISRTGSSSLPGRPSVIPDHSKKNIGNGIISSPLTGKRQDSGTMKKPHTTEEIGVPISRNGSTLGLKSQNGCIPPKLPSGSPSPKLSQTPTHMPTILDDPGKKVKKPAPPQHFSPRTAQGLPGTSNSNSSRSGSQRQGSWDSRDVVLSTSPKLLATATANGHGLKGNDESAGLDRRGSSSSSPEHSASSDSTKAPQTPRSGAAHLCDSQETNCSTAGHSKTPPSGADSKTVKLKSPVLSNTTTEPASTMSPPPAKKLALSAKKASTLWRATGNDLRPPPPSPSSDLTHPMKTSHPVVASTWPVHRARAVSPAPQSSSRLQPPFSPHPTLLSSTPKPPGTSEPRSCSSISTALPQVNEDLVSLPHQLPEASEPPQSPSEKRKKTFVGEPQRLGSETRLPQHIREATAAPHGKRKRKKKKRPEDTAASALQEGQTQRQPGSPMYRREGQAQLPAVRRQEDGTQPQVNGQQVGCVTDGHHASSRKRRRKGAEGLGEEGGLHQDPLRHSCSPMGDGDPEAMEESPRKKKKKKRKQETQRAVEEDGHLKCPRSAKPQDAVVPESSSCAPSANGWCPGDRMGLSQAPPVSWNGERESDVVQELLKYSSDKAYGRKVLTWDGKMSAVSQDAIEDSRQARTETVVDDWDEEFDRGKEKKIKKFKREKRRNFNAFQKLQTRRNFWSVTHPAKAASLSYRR
Summary of the method: as §1

[3] = biological target: T2, USP38 (UniProt Q8NB14)
T2 sequence (whole entry): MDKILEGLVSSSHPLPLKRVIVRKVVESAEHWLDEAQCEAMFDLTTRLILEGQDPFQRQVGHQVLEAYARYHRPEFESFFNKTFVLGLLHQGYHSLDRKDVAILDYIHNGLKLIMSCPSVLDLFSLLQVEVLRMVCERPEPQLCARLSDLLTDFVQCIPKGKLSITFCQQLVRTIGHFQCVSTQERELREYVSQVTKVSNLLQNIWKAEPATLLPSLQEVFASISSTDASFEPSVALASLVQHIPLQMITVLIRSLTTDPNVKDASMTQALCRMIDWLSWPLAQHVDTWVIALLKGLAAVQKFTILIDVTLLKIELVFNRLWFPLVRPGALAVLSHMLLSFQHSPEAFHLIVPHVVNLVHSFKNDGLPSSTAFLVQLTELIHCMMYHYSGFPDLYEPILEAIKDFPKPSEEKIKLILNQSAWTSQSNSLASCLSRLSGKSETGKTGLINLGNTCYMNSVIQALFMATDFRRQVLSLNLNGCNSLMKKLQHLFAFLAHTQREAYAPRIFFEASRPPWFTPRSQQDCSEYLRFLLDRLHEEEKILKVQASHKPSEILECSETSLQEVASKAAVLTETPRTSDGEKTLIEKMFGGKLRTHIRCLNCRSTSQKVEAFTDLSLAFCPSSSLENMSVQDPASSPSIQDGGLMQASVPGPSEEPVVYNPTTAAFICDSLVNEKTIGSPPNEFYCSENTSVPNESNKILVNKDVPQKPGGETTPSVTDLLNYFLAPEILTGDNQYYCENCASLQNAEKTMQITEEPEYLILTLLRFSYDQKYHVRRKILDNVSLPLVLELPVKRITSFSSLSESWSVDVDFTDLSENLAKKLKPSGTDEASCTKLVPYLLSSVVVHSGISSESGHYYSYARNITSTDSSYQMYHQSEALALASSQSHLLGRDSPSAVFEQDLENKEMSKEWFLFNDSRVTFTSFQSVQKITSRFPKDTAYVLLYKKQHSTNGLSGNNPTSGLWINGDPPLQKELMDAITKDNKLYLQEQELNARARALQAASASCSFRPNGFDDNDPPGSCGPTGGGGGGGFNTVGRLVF
Summary of the method: as §1

[4] = biological target: T3, USP39 (UniProt Q53GS9)
T3 sequence (whole entry): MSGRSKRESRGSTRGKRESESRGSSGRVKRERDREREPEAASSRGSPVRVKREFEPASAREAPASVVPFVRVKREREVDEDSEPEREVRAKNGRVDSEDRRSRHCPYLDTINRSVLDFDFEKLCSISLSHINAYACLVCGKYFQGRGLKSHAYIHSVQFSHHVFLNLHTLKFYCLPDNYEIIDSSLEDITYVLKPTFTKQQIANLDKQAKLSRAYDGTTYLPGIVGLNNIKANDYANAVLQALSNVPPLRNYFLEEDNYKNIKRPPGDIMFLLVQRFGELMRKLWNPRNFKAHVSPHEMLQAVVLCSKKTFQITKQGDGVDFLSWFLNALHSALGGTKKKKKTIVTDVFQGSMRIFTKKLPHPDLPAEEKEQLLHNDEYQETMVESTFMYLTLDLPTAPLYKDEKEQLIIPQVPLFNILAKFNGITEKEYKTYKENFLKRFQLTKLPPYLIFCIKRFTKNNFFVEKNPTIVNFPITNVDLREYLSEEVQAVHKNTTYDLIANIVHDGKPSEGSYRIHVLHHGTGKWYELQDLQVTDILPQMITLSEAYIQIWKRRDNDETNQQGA
Summary of the method: as §1

[5] = biological target: T4, USP4 (UniProt Q13107)
T4 sequence (whole entry): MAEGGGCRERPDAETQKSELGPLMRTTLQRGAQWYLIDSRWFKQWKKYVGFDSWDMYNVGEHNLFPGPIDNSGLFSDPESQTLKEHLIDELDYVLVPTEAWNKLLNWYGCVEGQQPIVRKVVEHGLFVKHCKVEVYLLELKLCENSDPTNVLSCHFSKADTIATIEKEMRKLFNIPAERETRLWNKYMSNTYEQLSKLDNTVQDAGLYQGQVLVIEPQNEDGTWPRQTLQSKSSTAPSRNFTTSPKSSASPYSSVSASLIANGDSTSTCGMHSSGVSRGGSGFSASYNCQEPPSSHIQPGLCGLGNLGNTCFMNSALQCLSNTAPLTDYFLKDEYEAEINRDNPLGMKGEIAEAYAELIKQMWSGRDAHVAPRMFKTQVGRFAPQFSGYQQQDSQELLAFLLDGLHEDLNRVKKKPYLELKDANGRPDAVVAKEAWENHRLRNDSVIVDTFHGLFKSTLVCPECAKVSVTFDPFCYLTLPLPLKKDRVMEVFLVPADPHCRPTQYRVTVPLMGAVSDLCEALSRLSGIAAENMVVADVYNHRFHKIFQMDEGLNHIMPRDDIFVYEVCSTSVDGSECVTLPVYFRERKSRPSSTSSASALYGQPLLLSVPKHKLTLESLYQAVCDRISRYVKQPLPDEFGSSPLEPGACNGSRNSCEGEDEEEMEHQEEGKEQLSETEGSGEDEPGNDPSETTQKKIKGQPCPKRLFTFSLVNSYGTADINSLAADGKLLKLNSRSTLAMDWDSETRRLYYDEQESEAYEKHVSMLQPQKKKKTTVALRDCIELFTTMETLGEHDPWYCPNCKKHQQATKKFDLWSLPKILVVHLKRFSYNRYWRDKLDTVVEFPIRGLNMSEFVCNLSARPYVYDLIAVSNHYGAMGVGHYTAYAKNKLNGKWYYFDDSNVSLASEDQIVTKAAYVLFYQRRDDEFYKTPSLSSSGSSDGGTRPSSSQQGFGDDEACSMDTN
Summary of the method: as §1

Measured: log2 ratio of Biotin-Ahx-Ub-VS probe labelling

Sequence of USP34 (Q70CQ2 whole entry, the tested form may be a part): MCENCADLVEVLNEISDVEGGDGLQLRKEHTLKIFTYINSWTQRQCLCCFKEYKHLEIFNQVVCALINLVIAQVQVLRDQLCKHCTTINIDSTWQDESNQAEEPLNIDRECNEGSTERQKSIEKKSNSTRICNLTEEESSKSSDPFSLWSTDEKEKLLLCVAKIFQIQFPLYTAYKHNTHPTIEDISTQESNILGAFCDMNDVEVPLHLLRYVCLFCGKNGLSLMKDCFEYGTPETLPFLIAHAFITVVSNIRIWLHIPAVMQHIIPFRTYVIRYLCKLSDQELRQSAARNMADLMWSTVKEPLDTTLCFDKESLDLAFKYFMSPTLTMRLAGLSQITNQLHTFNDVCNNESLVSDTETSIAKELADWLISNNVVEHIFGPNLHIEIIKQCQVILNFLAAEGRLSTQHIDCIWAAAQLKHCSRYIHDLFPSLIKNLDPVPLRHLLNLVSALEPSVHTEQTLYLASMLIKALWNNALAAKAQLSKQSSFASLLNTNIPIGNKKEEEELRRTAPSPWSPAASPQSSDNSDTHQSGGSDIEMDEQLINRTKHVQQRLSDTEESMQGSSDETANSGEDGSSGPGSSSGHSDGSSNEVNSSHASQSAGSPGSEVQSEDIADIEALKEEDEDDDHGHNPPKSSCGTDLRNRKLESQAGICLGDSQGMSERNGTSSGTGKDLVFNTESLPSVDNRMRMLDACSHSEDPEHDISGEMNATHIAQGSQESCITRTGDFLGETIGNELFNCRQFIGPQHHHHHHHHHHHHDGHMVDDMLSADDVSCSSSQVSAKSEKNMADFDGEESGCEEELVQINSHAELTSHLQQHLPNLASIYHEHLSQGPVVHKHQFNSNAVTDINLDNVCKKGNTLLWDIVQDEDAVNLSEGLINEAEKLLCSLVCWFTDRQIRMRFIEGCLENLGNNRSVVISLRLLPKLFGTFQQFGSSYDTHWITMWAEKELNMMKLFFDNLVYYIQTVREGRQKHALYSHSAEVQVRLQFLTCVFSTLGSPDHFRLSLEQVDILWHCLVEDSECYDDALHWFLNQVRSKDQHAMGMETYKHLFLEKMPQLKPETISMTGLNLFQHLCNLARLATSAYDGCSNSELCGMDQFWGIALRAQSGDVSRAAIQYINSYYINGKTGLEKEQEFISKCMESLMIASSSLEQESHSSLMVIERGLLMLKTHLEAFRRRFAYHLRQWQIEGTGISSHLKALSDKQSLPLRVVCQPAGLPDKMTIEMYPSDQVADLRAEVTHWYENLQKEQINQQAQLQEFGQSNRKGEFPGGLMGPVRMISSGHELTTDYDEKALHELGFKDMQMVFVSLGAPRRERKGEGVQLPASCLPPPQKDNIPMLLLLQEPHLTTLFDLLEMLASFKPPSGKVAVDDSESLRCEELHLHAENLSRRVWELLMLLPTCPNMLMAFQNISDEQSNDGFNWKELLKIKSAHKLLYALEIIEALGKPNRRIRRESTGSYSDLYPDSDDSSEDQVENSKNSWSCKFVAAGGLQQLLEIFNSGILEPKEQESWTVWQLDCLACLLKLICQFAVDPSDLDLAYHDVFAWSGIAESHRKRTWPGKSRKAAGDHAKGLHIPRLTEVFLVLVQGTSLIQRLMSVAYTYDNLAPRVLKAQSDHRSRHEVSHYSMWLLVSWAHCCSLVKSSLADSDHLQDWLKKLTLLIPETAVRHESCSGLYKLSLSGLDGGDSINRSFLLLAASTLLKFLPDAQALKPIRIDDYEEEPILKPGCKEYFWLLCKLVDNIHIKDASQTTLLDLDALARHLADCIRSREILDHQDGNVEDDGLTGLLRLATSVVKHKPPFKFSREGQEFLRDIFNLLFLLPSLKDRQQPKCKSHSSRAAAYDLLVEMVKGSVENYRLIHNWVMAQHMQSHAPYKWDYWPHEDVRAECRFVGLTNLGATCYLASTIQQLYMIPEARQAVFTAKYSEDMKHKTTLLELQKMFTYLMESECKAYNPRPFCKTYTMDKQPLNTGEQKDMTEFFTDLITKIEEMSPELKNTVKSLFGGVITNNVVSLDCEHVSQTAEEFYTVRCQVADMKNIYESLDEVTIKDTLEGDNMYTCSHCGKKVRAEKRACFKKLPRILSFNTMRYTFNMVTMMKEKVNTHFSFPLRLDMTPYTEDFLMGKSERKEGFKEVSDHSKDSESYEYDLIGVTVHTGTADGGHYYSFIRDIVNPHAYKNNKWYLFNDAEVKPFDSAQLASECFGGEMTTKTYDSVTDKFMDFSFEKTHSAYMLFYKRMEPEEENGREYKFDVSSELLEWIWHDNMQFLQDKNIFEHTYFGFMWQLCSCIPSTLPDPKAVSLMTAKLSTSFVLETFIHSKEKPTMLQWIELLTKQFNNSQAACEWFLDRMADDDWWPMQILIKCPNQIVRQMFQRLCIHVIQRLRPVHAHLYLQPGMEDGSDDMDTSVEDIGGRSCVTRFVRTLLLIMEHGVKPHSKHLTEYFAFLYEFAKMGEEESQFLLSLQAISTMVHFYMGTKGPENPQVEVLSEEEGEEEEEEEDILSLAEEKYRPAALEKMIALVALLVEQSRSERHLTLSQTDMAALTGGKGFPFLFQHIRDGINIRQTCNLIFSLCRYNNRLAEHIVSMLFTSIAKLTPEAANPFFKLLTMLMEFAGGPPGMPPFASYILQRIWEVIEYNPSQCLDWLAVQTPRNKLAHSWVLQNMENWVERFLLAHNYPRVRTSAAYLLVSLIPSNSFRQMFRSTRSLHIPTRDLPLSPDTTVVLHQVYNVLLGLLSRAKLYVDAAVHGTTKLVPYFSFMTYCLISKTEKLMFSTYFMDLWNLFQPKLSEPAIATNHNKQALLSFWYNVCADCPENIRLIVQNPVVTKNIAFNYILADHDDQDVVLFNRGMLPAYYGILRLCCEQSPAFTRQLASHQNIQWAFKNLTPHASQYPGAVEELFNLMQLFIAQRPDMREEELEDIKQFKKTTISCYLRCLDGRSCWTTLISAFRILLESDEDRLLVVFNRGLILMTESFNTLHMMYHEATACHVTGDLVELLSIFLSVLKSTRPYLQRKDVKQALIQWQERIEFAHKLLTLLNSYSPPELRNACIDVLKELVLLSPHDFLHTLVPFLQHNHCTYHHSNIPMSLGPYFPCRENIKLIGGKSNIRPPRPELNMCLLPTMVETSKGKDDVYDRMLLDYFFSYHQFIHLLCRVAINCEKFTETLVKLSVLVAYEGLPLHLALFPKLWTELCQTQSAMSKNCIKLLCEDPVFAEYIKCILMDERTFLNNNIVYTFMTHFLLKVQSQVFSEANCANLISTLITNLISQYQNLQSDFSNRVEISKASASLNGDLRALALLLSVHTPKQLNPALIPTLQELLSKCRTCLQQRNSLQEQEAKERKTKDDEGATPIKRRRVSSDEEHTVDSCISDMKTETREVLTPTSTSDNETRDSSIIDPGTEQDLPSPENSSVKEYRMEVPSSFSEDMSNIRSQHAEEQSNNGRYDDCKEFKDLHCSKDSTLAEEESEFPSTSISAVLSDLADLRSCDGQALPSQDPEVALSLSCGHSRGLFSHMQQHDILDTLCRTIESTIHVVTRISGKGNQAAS

CC(NC(=O)CCl)c1cccc(Cl)c1 (stereo not given)
inactive: [1] -0.653 | [2] -0.283 | [3] -0.175 | [4] -0.294 | [5] -0.239

From the supplement of paper PMC11732987, “Enantioselective OTUD7B fragment discovery through chemoproteomics screening and high-throughput optimisation” (Communications Chemistry, 2025)
